# ABHD5 PLIN5 PPI = ABHD5-PLIN5 protein interaction inhibition; Q00G26+Q8WTS1; Split G. princeps luciferase complementation, luminescence, 4 h; inhibition, % at 4 µM; 360,000 tested, 0.78% active;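 active = inhibition above the mean inhibition across every tested compound plus 3 SD, cut at about 22% in these data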;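 note: 0% = DMSO only wells and the 100% control is not disclosed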
# Target sequence (Q00G26 whole entry, looked up): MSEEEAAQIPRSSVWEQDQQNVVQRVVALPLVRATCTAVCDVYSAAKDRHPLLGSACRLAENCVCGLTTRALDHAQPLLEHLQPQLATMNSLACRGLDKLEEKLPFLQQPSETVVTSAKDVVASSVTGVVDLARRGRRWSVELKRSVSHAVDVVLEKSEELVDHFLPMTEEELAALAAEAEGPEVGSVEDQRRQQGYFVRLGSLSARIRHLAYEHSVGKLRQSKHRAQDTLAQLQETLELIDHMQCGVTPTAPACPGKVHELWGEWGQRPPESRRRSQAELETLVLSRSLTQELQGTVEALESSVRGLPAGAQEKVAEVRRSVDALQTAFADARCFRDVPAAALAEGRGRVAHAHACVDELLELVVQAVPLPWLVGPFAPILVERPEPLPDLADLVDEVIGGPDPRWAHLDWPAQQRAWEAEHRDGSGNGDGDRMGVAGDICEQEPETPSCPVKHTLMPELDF
# Target sequence (Q8WTS1 whole entry, looked up): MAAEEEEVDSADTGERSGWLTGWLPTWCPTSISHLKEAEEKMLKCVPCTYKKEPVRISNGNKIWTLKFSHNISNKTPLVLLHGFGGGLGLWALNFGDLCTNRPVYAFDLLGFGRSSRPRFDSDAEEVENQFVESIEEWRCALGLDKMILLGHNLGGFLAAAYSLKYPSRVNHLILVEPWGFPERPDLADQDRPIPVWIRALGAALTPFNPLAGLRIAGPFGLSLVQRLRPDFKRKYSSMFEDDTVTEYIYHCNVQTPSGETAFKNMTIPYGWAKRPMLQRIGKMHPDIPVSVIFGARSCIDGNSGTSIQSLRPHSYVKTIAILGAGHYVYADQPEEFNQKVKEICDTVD
# NTR1 agonist = agonists of human neurotensin receptor NTR1; 330,000 tested, 0.17% active; NTR1-U2OS beta-arrestin-GFP spot imaging, agonist mode; activation, % at 20 µM; P30989;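 active = activation at or above 40% of the spot to cytoplasm intensity ratio, with at least 20 cells analyzed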;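 note: 0% = DMSO without peptide and 100% = 100 nM NTR1 peptide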
# Beta2AR agonist = activates human beta-2 adrenergic receptor causing internalization. Am2.2-beta2AR cells, FAP receptor internalization, flow cytometry. 340,000 tested, 0.43% active. response, % (concentration not given with the values). AID 504454;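 active = response above a set limit, near 3 SD of response in nonfluorescent compounds, cut at about 42% in these data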
# TLR4-MyD88 BLA = TLR4-MyD88 interaction inhibition in cells | O00206+Q99836 | 200,000 tested, 0.18% active | HeLa CL3-4 TLR4/MyD88 BLA complementation, FRET ratio | inhibition, % at 8.4 µM; in the data active = inhibition above about 25%;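 note: 0% = vehicle and 100% = reference inhibitor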
# NOD2 RIPK2 PPI = NOD2-RIPK2 protein interaction inhibition. inhibition, % at 4.98 µM. 360,000 tested, 0.38% active. AID 624267. O43353. CHO BLA complementation NOD2-RIPK2, CCF4 ratio; in the data active = inhibition above about 21%;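 note: 0% = vehicle only and 100% = reference blocker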
# TLR9-MyD88 block = TLR9-MyD88 interaction inhibition; Q9NR96+Q99836; CHO BLA complementation TLR9-MyD88, CCF4 FRET ratio; inhibition, % at 4.98 µM; 340,000 tested, 0.21% active;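 active = inhibition above the mean over all tested compounds plus 3 SD, cut at about 21% in these data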;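 note: 0% = DMSO only wells and 100% = clavulanate BLA inhibitor control wells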
# B2AR ag CP1 = human beta-2 adrenergic receptor agonism, cherry pick | shares compounds with Beta2AR agonist | Am2.2-beta2AR cells, FAP surface receptor, flow cytometry; hits give low values | percent response (surface receptor), % at 10 µM | 1,100 tested, 25% active | AID 540358;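 active = surface receptor percent response at or below 58%, roughly 3 SD from nonfluorescent compounds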
# B2AR FAP counter = flagged in Am2.2 fluorescence counterscreen for beta-2AR agonists; shares compounds with Beta2AR agonist; Am2.2 cells, FAP fluorogen flow cytometry; hits give low values; calls only at 10 µM; 1,100 tested, under 10 active; AID 588765;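 active = percent response below a set limit in fluorescence channel 1 and below 50% in channel 8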
# TLR9-MyD88 conf = confirmation of human TLR9-MyD88 binding inhibitors | AID 540250 | inhibition, % at 4.98 µM | CHO TLR9/MyD88 BLA complementation, CCF4 FRET ratio | 680 tested, 51% active | shares compounds with TLR9-MyD88 block;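 active = mean inhibition across three repeats above about 21% taken from the earlier screen, limit read from the data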;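 note: blue over green emission ratio reports constitutive TLR9 MyD88 association via BLA complementation; 0% = DMSO vehicle wells and 100% = clavulanate BLA inhibitor wells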
# BLA counter-1 = non-selective beta-lactamase inhibitors in TLR9-MyD88 counter-screen | shares compounds with TLR9-MyD88 block | CHO-BLA cells, CCF4 FRET ratio, BLA reporter | inhibition, % at 4.98 µM | 680 tested, 7% active | AID 540251;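 active = mean inhibition above a 50% cutoff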;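 note: counterscreen of TLR9-MyD88 hits on CMV-driven BLA in CHO-K1 cells; 0% = DMSO alone and 100% = clavulanate blocking BLA; higher means less blue over green ratio so more BLA blockade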
# TLR9 CHO cytotox = counter-screen for TLR9-MyD88 inhibitors: cytotoxicity in CHO cells | shares compounds with TLR9-MyD88 block | luminescence | inhibition, % at 4.98 µM | 680 tested, 39% active; in the data active = inhibition above about 11%
# ABHD5 PLIN5 conf = ABHD5-PLIN5 interaction inhibition, confirmed; shares compounds with ABHD5 PLIN5 PPI; biochemical ABHD5-PLIN5 interaction, luminescence; inhibition, % at 4 µM; 2,200 tested, 67% active; in the data active = inhibition above about 23%;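 note: 0% = DMSO vehicle wells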
# HNF4 split-luc = counter-screen for ABHD5-PLIN5 inhibitors: HNF4 split-luciferase; shares compounds with ABHD5 PLIN5 PPI; 2,200 tested, 77% active; HNF4 dimerization, luminescence, biochemical; inhibition, % at 4 µM;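 active = mean inhibition across replicate wells exceeding the computed hit threshold, cut at about 13% in these data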;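 note: light from luciferase halves that rejoin when HNF4 fusion proteins dimerize; 0% = DMSO only wells and the 100% control is not given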
# NOD2-RIPK2 conf = confirmation of human NOD2-RIPK2 interaction inhibitors; shares compounds with NOD2 RIPK2 PPI; 1,200 tested, 70% active; CHO cells, NOD2-RIPK2 BLA complementation, CCF4 FRET; AID 624370; inhibition, % at 4.98 µM;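 active = mean inhibition across replicates above a set limit taken from the earlier primary screen, cut at about 21% in these data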;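 note: 0% = DMSO-only wells and the high end = clavulanate BLA-blocked wells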
# BLA counter-2 = counter-screen for NOD2-RIPK2 interaction inhibitors: BLA reporter. shares compounds with NOD2 RIPK2 PPI. CHO BLA reporter, CCF4 FRET ratio, counterscreen. inhibition, % at 4.98 µM. 1,200 tested, 57% active. AID 624371;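 active = mean inhibition above the low-control mean inhibition plus three low-control SD, cut at about 11% in these data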;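 note: 0% = DMSO only wells and 100% = clavulanate high control wells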
# Numbers without * were called inactive; i = inactive; nt = no result given. An excerpt weighted towards active compounds, which were near 1.5% of everything screened.
SMILES,ABHD5 PLIN5 PPI,NTR1 agonist,Beta2AR agonist,TLR4-MyD88 BLA,NOD2 RIPK2 PPI,TLR9-MyD88 block,TLR9-MyD88 conf,BLA counter-1,TLR9 CHO cytotox,others
CCCNC(=O)C1(C)CCCN(C(=O)COc2ccc(Cl)cc2Cl)C1 (centres undefined),9,nt,nt,nt,-5,nt,nt,nt,nt,
O=C(NCc1ccc(Cl)c(Cl)c1)c1cc(C2CCCCN2C(=O)OCCF)on1 (centres undefined),2,nt,nt,nt,1,nt,nt,nt,nt,
CCOC(=O)COc1cccc2c(=O)n(CC(=O)NCc3ccc(F)cc3)ccc12,-3,1,51*,nt,14,-2,nt,nt,nt,B2AR ag CP1=74;B2AR FAP counter=i
O=C(/C=C/c1ccccc1[N+](=O)[O-])Oc1ccccc1,nt,3,nt,nt,nt,nt,nt,nt,nt,
CCCCNC(=O)C(NC(=O)Cc1cc(C(F)(F)F)cc(C(F)(F)F)c1)C(=O)c1ccccc1 (centres undefined),-5,nt,nt,nt,-4,nt,nt,nt,nt,
CCC(c1nnnn1Cc1ccco1)N(Cc1ccccc1OC)Cc1cc2cc(C)ccc2[nH]c1=O (centres undefined),8,9,2,3,8,-12,nt,nt,nt,
c1ccc(CNc2nc(N3CCN(Cc4ccccc4)CC3)nc3ccccc23)cc1,16,25,16,nt,8,nt,nt,nt,nt,B2AR ag CP1=98;B2AR FAP counter=i
O=C(COC(=O)c1ccccc1C(=O)c1ccc(Cl)c([N+](=O)[O-])c1)NC1CC1,3,-1,43*,18,49*,14,nt,nt,nt,B2AR ag CP1=68;B2AR FAP counter=i;NOD2-RIPK2 conf=56*;BLA counter-2=9
COc1cccc(NC(=O)c2nc(S(C)(=O)=O)ncc2Cl)c1,53*,3,16,nt,74*,45*,42*,33,100*,ABHD5 PLIN5 conf=77*;HNF4 split-luc=102*;NOD2-RIPK2 conf=67*;BLA counter-2=32*
C=CCOc1ccc(C(c2c(O)nc(SC)[nH]c2=O)c2c(O)nc(SC)[nH]c2=O)cc1,20,1,6,nt,11,-12,nt,nt,nt,
CCCCN(C=O)c1c(CC)nc2c(OCc3ccc(Cl)cc3)cccn12,6,nt,nt,nt,8,nt,nt,nt,nt,
O=C(CN1C(=O)/C(=C\c2cccs2)SC1=S)Nc1cccc(C(=O)O)c1,3,0,-9,nt,-23,-9,nt,nt,nt,
CCCN1C(=O)S/C(=C\c2ccc(N3CCOCC3)o2)C1=O,74*,-2,-17,19,25*,19,nt,nt,nt,ABHD5 PLIN5 conf=54*;HNF4 split-luc=109*;NOD2-RIPK2 conf=13;BLA counter-2=7
OC1CCCN(Cc2cccc3ccccc23)C1 (centres undefined),1,0,2,7,-2,-5,nt,nt,nt,
O=C(Nc1nc(-c2ccco2)cs1)c1ccccc1,19,-1,43*,6,-10,0,nt,nt,nt,B2AR ag CP1=119;B2AR FAP counter=i
O=[N+]([O-])c1ccc(S(=O)(=O)c2cccc(C(F)(F)F)c2)nc1,52*,12,57*,nt,79*,17,nt,nt,nt,B2AR ag CP1=24*;B2AR FAP counter=i;ABHD5 PLIN5 conf=88*;HNF4 split-luc=113*
COc1ccc(C(=O)c2c(C)c3ccccc3n2CC(O)CNC(C)C)cc1 (centres undefined),26*,1,44*,11,12,-1,nt,nt,nt,B2AR ag CP1=120;B2AR FAP counter=i;ABHD5 PLIN5 conf=5;HNF4 split-luc=0
COc1cc2oc3cc(C#Cc4ccc(N)cc4)ccc3c(=O)c2cc1OC,4,3,7,nt,26*,38*,40*,44,8,NOD2-RIPK2 conf=54*;BLA counter-2=58*
CC(O)CN(CC(C)O)c1ccc2c(c1)Cc1cc([N+](=O)[O-])ccc1-2 (centres undefined),11,nt,-34,nt,60*,53*,44*,45,5,NOD2-RIPK2 conf=22*;BLA counter-2=70*
COc1ccccc1NC(=O)CNC(=O)Cn1c(C)cc2ccccc2c1=O,13,3,3,nt,-15,-8,nt,nt,nt,
CCCOc1cc(N(CC)CC)ccc1/C=C(/C#N)c1nc2ccc(C)cc2[nH]1,10,-1,-453,23,34*,21*,16,17,-5,NOD2-RIPK2 conf=35*;BLA counter-2=36*
O=c1nc2c(O)cccn2c2c1c(=O)[nH]c1ccccc12,6,nt,-10,10,29*,22*,8,8,-2,NOD2-RIPK2 conf=33*;BLA counter-2=27*
Nc1ccc(C#Cc2ccc3c(=O)c4ccccc4oc3c2)cc1,17,-1,0,nt,67*,74*,64*,70*,4,NOD2-RIPK2 conf=78*;BLA counter-2=84*
CC1(C)Cc2c(c(-c3ccco3)nc3sc4c(NCCCO)ncnc4c23)CO1,33*,5,111*,nt,-6,0,nt,nt,nt,B2AR ag CP1=26*;B2AR FAP counter=i;ABHD5 PLIN5 conf=20;HNF4 split-luc=23*
CSc1ccc(/C=N/n2c(COc3ccccc3)n[nH]c2=S)cc1,-8,2,0,nt,-2,22*,-1,1,6,
SMILES,ABHD5 PLIN5 PPI,NTR1 agonist,Beta2AR agonist,TLR4-MyD88 BLA,NOD2 RIPK2 PPI,TLR9-MyD88 block,TLR9-MyD88 conf,BLA counter-1,TLR9 CHO cytotox,others
COc1ccc(NC(=O)/C(Cl)=C(/Cl)S(=O)Cc2ccccc2)cn1 (centres undefined),95*,1,50*,9,92*,43*,49*,32,99*,ABHD5 PLIN5 conf=97*;HNF4 split-luc=103*;NOD2-RIPK2 conf=92*;BLA counter-2=30*
O=C(CC[C@H]1O[C@@H](n2cnc3c(NC(=O)c4ccccc4)ncnc32)[C@H](O)[C@@H]1O)NCc1cccc2ccccc12,1,nt,nt,nt,7,nt,nt,nt,nt,
CCOC(=O)c1sc(-c2cccc(C(F)(F)F)c2)nc1O,-5,0,1,nt,9,11,nt,nt,nt,
O=C(CN1C(=O)NC2(CCCCC2)C1=O)Oc1ccc2c(C(F)(F)F)cc(=O)oc2c1,-12,2,5,nt,67*,43*,36*,40,-2,NOD2-RIPK2 conf=63*;BLA counter-2=67*
CCCCNC(=O)C1C(c2ccc(OC)cc2)=Nc2ccccc2N1C(=O)Cc1cc(OC)cc(OC)c1 (centres undefined),-2,nt,nt,nt,-9,nt,nt,nt,nt,
Cc1cccn2c(=O)c(/C=C(\C#N)C(=O)NC3CCS(=O)(=O)C3)c(Oc3ccccc3Cl)nc12 (centres undefined),13,9,6,nt,0,-14,nt,nt,nt,

# Source: PubChem (several laboratories)
